Assay results from PubChem BioAssay (NCI).
Compounds without any hit were thinned out: in the full panel of roughly 79,000, 15% have a hit. Calls of active or inactive are those of the source. No stated cut-off is given here; in the data, active means growth inhibition above about 70%; inactive means the rest.

Experiments:
[1] = NCI Yeast Anticancer Drug Screen. Data for the rad52 strain (AID 147);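 further: 0% = growth of vehicle-treated control cultures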; conditions: S. cerevisiae rad52 mutant growth inhibition, active compounds read high
How it was run: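 The repair-mutant yeast strain was incubated with compounds, then growth was read and inhibition derived relative to vehicle.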

[2] = NCI Yeast Anticancer Drug Screen. Data for the wt1 strain (AID 149);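 further: 0% = growth of vehicle-treated wt1 cultures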; conditions: S. cerevisiae wt1 strain (SPY 50644) growth inhibition, active compounds read high
How it was run: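 Using yeast strain wt1, compound-induced growth inhibition was determined against vehicle-treated cultures.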

[3] = NCI Yeast Anticancer Drug Screen. Data for the rad50EPP+ strain (AID 151);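 further: 0% = growth of vehicle-treated control cultures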; conditions: S. cerevisiae rad50 mutant strain, active compounds read high
How it was run: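 Vehicle-normalised growth inhibition; rad50EPP+ yeast strain, altered in DNA damage repair, compound-treated.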

[4] = NCI Yeast Anticancer Drug Screen. Data for the mgt1 strain (AID 153); conditions: S. cerevisiae mgt1 mutant growth inhibition, active compounds read high
How it was run: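 Vehicle-normalized growth inhibition is determined in mgt1 yeast, a strain selected for a defined alteration in DNA repair or cell cycle control.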

[5] = NCI Yeast Anticancer Drug Screen. Data for the rad50 strain (AID 155);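 further: 0% = growth of vehicle-only cultures of the same strain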; conditions: S. cerevisiae rad50 strain growth inhibition, active compounds read high
How it was run: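 Relative growth inhibition (compound vs vehicle) was measured in yeast with a defined repair-gene alteration.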

[6] = NCI Yeast Anticancer Drug Screen. Data for the mec2-1 strain (AID 157); conditions: S. cerevisiae mec2-1 strain, active compounds read high
How it was run: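 Mutant yeast (mec2-1) grown with compound; growth inhibition relative to vehicle control reported.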

[7] = NCI Yeast Anticancer Drug Screen. Data for the rad14 strain (AID 159);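 further: 0% = growth of vehicle-treated control cultures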; conditions: S. cerevisiae rad14 strain growth inhibition, active compounds read high
How it was run: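 Screen for anticancer potential: a yeast strain altered in DNA damage repair is grown with compound, and reduced growth is quantified against vehicle controls.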

[8] = NCI Yeast Anticancer Drug Screen. Data for the sgs1 mgt1 strain (AID 161);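 further: 0% = growth of cultures given vehicle only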; conditions: S. cerevisiae sgs1 mgt1 strain, active compounds read high
How it was run: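 Compounds are added to genetically altered yeast, and growth is compared with cultures given vehicle alone to give percent inhibition.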

[9] = NCI Yeast Anticancer Drug Screen. Data for the CLN2oe strain (AID 163);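 further: 0% = growth of vehicle-only control cultures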; conditions: S. cerevisiae CLN2oe strain, active compounds read high
How it was run: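 Compounds are applied to yeast harbouring a defined cell-cycle control change; reduced growth compared with vehicle-treated controls gives the value.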

[10] = NCI Yeast Anticancer Drug Screen. Data for the cln2 rad14 strain (AID 165);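 further: 0% = growth equal to vehicle treated cultures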; conditions: S. cerevisiae cln2 rad14 strain, active compounds read high
How it was run: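 Readout is yeast growth inhibition versus vehicle-treated controls, using a strain with cln2 and rad14 alterations exposed to compound.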

[11] = NCI Yeast Anticancer Drug Screen. Data for the bub3 strain (AID 167); conditions: S. cerevisiae bub3 mutant strain, active compounds read high
How it was run: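 Screening used yeast with an engineered genetic alteration affecting cell cycle control. Compound-exposed cultures were compared with vehicle cultures, and reduced growth was taken as inhibition.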

[12] = NCI Yeast Anticancer Drug Screen. Data for the wt2 strain (AID 169);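 further: 0% = growth of vehicle-treated yeast cultures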; conditions: S. cerevisiae wt2 strain growth inhibition, active compounds read high
How it was run: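 Against vehicle-treated controls, the growth of yeast exposed to each compound was compared, and the inhibition was recorded.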

[13] = NCI Yeast Anticancer Drug Screen. Data for the mlh1 strain (AID 171);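 further: 0% = growth of vehicle-treated control cultures of the same strain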; conditions: S. cerevisiae mlh1 strain growth inhibition, active compounds read high
How it was run: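 Measured: yeast growth. Reference: vehicle-treated controls. Organism: strain with a defined alteration affecting DNA damage repair or cell cycle control, treated with compound.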

[14] = NCI Yeast Anticancer Drug Screen. Data for the sgs1 strain (AID 173);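 further: 0% = growth of vehicle-only control cultures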; conditions: S. cerevisiae sgs1 mutant, active compounds read high
How it was run: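 Each compound was added to cultures of the altered yeast strain. Growth was recorded, and inhibition was derived by comparison with vehicle controls.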

[15] = NCI Yeast Anticancer Drug Screen. Data for the mlh1 rad18 strain (AID 175); conditions: S. cerevisiae mlh1 rad18 strain growth inhibition, active compounds read high
How it was run: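 Genetically defined yeast (DNA repair-deficient) exposed to compounds; growth inhibition determined relative to vehicle.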

[16] = NCI Yeast Anticancer Drug Screen. Data for the rad18 strain (AID 177); conditions: S. cerevisiae rad18 mutant growth inhibition, active compounds read high
How it was run: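 Vehicle-treated cultures served as the baseline for scoring compound-induced growth inhibition in DNA-repair-mutant yeast.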

[17] = at 5.0 µM (retest, dose inferred, filed as 0.5)
[18] = at 50.0 µM (retest, dose inferred, filed as 5.0)

Measured: growth inhibition

CCN(CC)C(=S)N/N=C(\C)c1ccccc1O
active: [1]; at 33.0 µM 96% | [1]; at 100.0 µM 99% | [2]; at 33.0 µM 98% | [2]; at 100.0 µM 98% | [3]; at 100.0 µM 83% | [4]; at 11.0 µM 71% | [4]; at 33.0 µM 98% | [4]; at 100.0 µM 99% | [5]; at 33.0 µM 98% | [5]; [18] 96% | [5]; at 50.0 µM 93.3% | [5]; at 100.0 µM 99% | [6]; at 33.0 µM 97% | [6]; [18] 98% | [6]; at 50.0 µM 94.5% | [6]; at 100.0 µM 99% | [7]; at 33.0 µM 96% | [7]; at 100.0 µM 98% | [8]; [18] 95% | [8]; at 50.0 µM 94% | [9]; at 33.0 µM 96% | [9]; at 100.0 µM 99% | [10]; [18] 95% | [10]; at 50.0 µM 89.3% | [11]; [17] 95% | [11]; at 33.0 µM 97% | [11]; [18] 98% | [11]; at 50.0 µM 93.3% | [11]; at 100.0 µM 99% | [12]; at 33.0 µM 97% | [12]; at 100.0 µM 98% | [13]; at 33.0 µM 98% | [13]; at 100.0 µM 99% | [14]; at 33.0 µM 97% | [14]; at 100.0 µM 98% | [15]; [18] 97% | [15]; at 50.0 µM 92.2% | [16]; at 33.0 µM 97% | [16]; at 100.0 µM 98%
inactive: [1]; at 1.2 µM -36% | [1]; at 3.7 µM -42% | [1]; at 11.0 µM -1% | [2]; at 1.2 µM -7% | [2]; at 3.7 µM -3% | [2]; at 11.0 µM 28% | [3]; at 1.2 µM 9% | [3]; at 3.7 µM -7% | [3]; at 11.0 µM 15% | [3]; at 33.0 µM 45% | [4]; at 1.2 µM 9% | [4]; at 3.7 µM 16% | [5]; at 1.2 µM 0% | [5]; at 3.7 µM -13% | [5]; [17] -1% | [5]; at 11.0 µM 22% | [6]; at 1.2 µM 3% | [6]; at 3.7 µM -3% | [6]; [17] 35% | [6]; at 11.0 µM 40% | [7]; at 1.2 µM 3% | [7]; at 3.7 µM -22% | [7]; at 11.0 µM 26% | [8]; [17] -3% | [9]; at 1.2 µM 13% | [9]; at 3.7 µM -5% | [9]; at 11.0 µM 42% | [10]; [17] 54% | [11]; at 1.2 µM -21% | [11]; at 3.7 µM -7% | [11]; at 11.0 µM 36% | [12]; at 1.2 µM -37% | [12]; at 3.7 µM -31% | [12]; at 11.0 µM 6% | [13]; at 1.2 µM 11% | [13]; at 3.7 µM 25% | [13]; at 11.0 µM 66% | [14]; at 1.2 µM -5% | [14]; at 3.7 µM 5% | [14]; at 11.0 µM 42% | [15]; [17] -18% | [16]; at 1.2 µM 18% | [16]; at 3.7 µM 9% | [16]; at 11.0 µM 29%

CCC(C)COC(=O)Nc1cccc(Cl)c1 (stereo unspecified)
inactive: [1]; at 1.2 µM 5% | [1]; at 3.7 µM 6% | [1]; at 11.0 µM 11% | [1]; at 33.0 µM 59% | [2]; at 1.2 µM 1% | [2]; at 3.7 µM -1% | [2]; at 11.0 µM 0% | [2]; at 33.0 µM 6% | [3]; at 1.2 µM 6% | [3]; at 3.7 µM 15% | [3]; at 11.0 µM 39% | [3]; at 33.0 µM 61% | [4]; at 1.2 µM -7% | [4]; at 3.7 µM 0% | [4]; at 11.0 µM -8% | [4]; at 33.0 µM 29% | [5]; at 1.2 µM 9% | [5]; at 3.7 µM 22% | [5]; [17] -7% | [5]; at 11.0 µM 25% | [5]; at 33.0 µM 68% | [5]; [18] 54% | [6]; at 1.2 µM -5% | [6]; at 3.7 µM -10% | [6]; [17] -1% | [6]; at 11.0 µM -34% | [6]; at 33.0 µM -1% | [6]; [18] 32% | [7]; at 1.2 µM 3% | [7]; at 3.7 µM 2% | [7]; at 11.0 µM 2% | [7]; at 33.0 µM 34% | [8]; [17] -4% | [8]; [18] 53% | [9]; at 1.2 µM 0% | [9]; at 3.7 µM 1% | [9]; at 11.0 µM -7% | [9]; at 33.0 µM 4% | [10]; [17] -24% | [10]; [18] 1% | [11]; at 1.2 µM -2% | [11]; at 3.7 µM -4% | [11]; [17] -14% | [11]; at 11.0 µM 12% | [11]; at 33.0 µM 27% | [11]; [18] 25% | [12]; at 1.2 µM -2% | [12]; at 3.7 µM -2% | [12]; at 11.0 µM -2% | [13]; at 1.2 µM -6% | [13]; at 3.7 µM -5% | [13]; at 11.0 µM -7% | [13]; at 33.0 µM 57% | [14]; at 1.2 µM 0% | [14]; at 3.7 µM 2% | [14]; at 11.0 µM 7% | [15]; [17] -9% | [15]; [18] 69% | [16]; at 1.2 µM 4% | [16]; at 3.7 µM 5% | [16]; at 11.0 µM 1% | [16]; at 33.0 µM 27%
active: [1]; at 100.0 µM 91% | [2]; at 100.0 µM 99% | [3]; at 100.0 µM 72% | [4]; at 100.0 µM 99% | [5]; at 50.0 µM 98.9% | [5]; at 100.0 µM 99% | [6]; at 50.0 µM 98.1% | [6]; at 100.0 µM 98% | [7]; at 100.0 µM 99% | [8]; at 50.0 µM 98.8% | [9]; at 100.0 µM 99% | [10]; at 50.0 µM 97.5% | [11]; at 50.0 µM 98.6% | [11]; at 100.0 µM 99% | [12]; at 33.0 µM 82% | [12]; at 100.0 µM 99% | [13]; at 100.0 µM 99% | [14]; at 33.0 µM 87% | [14]; at 100.0 µM 99% | [15]; at 50.0 µM 97.5% | [16]; at 100.0 µM 98%
